Experimental findings from ChEMBL document CHEMBL3988442, “University of Dundee, Small-Polar-MMV Screening Library” (2021) are described below.

Structures are written as SMILES. Measured potencies and affinities stand elsewhere.

For the first assay, the target named is Protein translocase subunit SecA (Escherichia coli (strain K12)) (UniProt P10408). Briefly: Assay to Identify E. coli SecA ATPase Inhibitors. In kind it is functional. On the set-up: scale not given: direction of the effect not stated beside the values. The conditions noted are these: 30 µM.
Protein translocase subunit SecA (Escherichia coli (strain K12)), sequence (P10408 whole entry): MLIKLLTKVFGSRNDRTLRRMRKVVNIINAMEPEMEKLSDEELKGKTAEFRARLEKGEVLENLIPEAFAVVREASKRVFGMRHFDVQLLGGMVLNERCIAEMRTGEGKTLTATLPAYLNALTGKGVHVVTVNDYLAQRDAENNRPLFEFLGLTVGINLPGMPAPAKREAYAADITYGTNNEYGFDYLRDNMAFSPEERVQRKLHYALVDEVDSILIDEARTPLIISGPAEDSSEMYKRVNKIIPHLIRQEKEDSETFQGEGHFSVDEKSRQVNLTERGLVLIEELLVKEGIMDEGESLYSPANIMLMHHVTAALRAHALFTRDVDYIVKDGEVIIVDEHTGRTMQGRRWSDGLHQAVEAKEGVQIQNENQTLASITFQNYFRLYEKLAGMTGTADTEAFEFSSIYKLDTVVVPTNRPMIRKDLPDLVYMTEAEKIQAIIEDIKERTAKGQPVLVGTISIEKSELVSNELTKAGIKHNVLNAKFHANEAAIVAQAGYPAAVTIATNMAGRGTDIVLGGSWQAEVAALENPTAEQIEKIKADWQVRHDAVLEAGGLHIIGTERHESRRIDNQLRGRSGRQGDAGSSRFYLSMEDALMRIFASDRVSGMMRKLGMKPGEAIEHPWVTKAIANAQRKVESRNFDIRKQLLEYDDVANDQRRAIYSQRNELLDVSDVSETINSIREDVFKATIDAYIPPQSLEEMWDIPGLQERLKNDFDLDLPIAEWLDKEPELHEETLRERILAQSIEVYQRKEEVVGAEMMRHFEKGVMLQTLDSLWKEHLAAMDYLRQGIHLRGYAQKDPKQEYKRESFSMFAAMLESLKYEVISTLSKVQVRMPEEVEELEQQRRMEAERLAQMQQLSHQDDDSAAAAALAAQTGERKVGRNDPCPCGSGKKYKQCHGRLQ
Turning to `CNC(=O)C1CCN(C(=O)c2ccn(-c3ccc(F)cc3)n2)CC1`, the Percent Effect was -3.93%.

Turning to `COc1cccc([C@@H]2CN(C(=O)c3ccc(C)cc3O)C[C@H]2C(=O)O)c1`, the Percent Effect is -3.46%.

As for `O=C(Cc1cccc(F)c1)NCCNCc1ccco1`, the Percent Effect was -9.13%.

In the case of `Cc1ncsc1C(=O)NC1CCN(CC(=O)NCc2ccccc2)CC1`, the Percent Effect is -3.36%.

As to `CCN1CC(C(=O)N(C)Cc2ccon2)CC1=O` (stereo not drawn), the Percent Effect is -8.65%.

Regarding `COCc1c(C(=O)O)nnn1Cc1cccc(C(F)(F)F)c1`, the Percent Effect is -0.917%.

For `O=C(NCC(O)c1cccc(F)c1)c1cccnc1O` (stereo not drawn), the Percent Effect is -5.99%.

Take `Cc1nc(CN2CCOC(Cn3cncn3)C2)nc2ccccc12` (stereo not drawn): the Percent Effect is -1.64%.

For the compound `CCc1nnc2n1CCN(C(=O)CN(C)Cc1ccccc1)C2`, the Percent Effect is -2.83%.

Consider `CCn1nc(C)c(CNC(=O)c2cn(CCC3CCCCN3)nn2)c1C` (stereo not drawn), for which the Percent Effect was -5.31%.

In the case of `CCS(=O)(=O)Nc1ccc(C(=O)NCCCN2CCCC2)cc1`, the Percent Effect was -2.09%.

On to `COc1cccc(CN(C)C(=O)CSc2ccc3c(c2)OCCO3)c1`, for which the Percent Effect is -7.29%.

As to `CC(C)c1cnc(CNc2c(F)cccc2-n2cccn2)o1`, the Percent Effect worked out at 1.05%.

As to `O=S(=O)(Cc1ccccc1F)NCCCN1CCCCC1`, the Percent Effect is -5.56%.

On to `CN(C)S(=O)(=O)N1CC[C@@H]2CN(Cc3cnn(C)c3)C[C@@H]2C1`, for which the Percent Effect is -6.2%.

For the compound `CN(C(=O)Cc1ccc2c(c1)OCCO2)C1CCCC1`, the Percent Effect is 3.58%.

As to `C1CC(NCc2nc(C3CC3)no2)CN(Cc2noc(C3CC3)n2)C1` (stereo not drawn), the Percent Effect is -2.33%.

On to `COCCN1C[C@@H]2CCCO[C@@H]2[C@H](NC(=O)c2cnccn2)C1`, for which the Percent Effect was -1.67%.

Consider `Cc1nc2cc(C(=O)N3CCCC(n4cncn4)C3)ccc2n1C` (stereo not drawn), for which the Percent Effect was -4.14%.

As to `Cc1ccc(CN2CC(C(=O)N3CCCC3)C3(CCOCC3)C2)s1` (stereo not drawn), the Percent Effect was 0.462%.

As to `Cc1cc(C2CCCN(C(=O)c3cnn(C)c3)C2)ccn1` (stereo not drawn), the Percent Effect was -5.39%.

In the case of `COC(=O)N1CCCN(C(=O)NCc2ccc(Cl)s2)CC1`, the Percent Effect was -1.83%.

On to `NC(=O)CN1CCCN(C(=O)c2ccn(-c3ccccc3)n2)CC1`, for which the Percent Effect came out at 0.801%.

In the case of `CCc1nnc(CN2CCN(C(=O)c3cc4ccccc4[nH]3)CC2)o1`, the Percent Effect was -3%.

As to `Cn1ncc2c(=O)[nH]c(CN3CCC(Cc4ccccc4)CC3)nc21`, the Percent Effect was -4.67%.

Turning to `COCCN1C(=O)CO[C@H]2CN(Cc3c[nH]nc3-c3ccccc3)C[C@@H]21`, the Percent Effect was -5.09%.

With `CC(C(N)=O)S(=O)(=O)Cc1cc(Cl)c2c(c1)OCO2` (stereo not drawn), the Percent Effect was -0.171%.

Consider `COc1ccc2cc(C(=O)N3CCCCC3CC(N)=O)[nH]c2c1` (stereo not drawn), for which the Percent Effect is -4.78%.

For `CC(C)c1nccn1C1CCCN(C(=O)c2cnc[nH]2)C1` (stereo not drawn), the Percent Effect was -5.4%.

As to `COc1ccc(C(=O)N2CCC(Nc3ccc(C)nn3)CC2)c(F)c1`, the Percent Effect is -1.36%.

For `O=C(c1cnco1)N1C[C@@H]2CC[C@H](Oc3ccccc3F)[C@@H]2C1`, the Percent Effect is -8.63%.

Turning to `CN(C)C(=O)Cc1nc(CN2CCOC(Cn3cccn3)C2)cs1` (stereo not drawn), the Percent Effect was found to be 1.53%.

On to `Cc1ccoc1-c1nnc(CNCCn2cccn2)o1`, for which the Percent Effect was -0.597%.

As for `O=C(NCc1cnc2n1CCN(Cc1ccsc1)CC2)C1CCC1`, the Percent Effect is -5.62%.

`Cc1ccc(C2CCCCCN2Cc2cn(C)nc2C)s1` (stereo not drawn): the Percent Effect is -9.52%.

On to `Cc1cccc(COC[C@H]2CC[C@H]3[C@H](CCN3C(=O)CC3CC3)O2)n1`, for which the Percent Effect was -5.92%.

Turning to `CC(Cn1cccn1)NC(=O)N(C)Cc1ccc(Cl)s1` (stereo not drawn), the Percent Effect was -7.83%.

`Fc1ccc(-c2nnc(CN3CCOC(Cn4cncn4)C3)o2)cc1` (stereo not drawn): the Percent Effect is -6.46%.

For the compound `CCc1noc(C2CCCCN2C(=O)c2nnc3ccccc3n2)n1` (stereo not drawn), the Percent Effect was -4.1%.

A further assay has as its target T1, Ubiquitin-activating enzyme e1, putative (Leishmania donovani (strain BPK282A1)) (UniProt E9BSI1).
T1 sequence (whole entry): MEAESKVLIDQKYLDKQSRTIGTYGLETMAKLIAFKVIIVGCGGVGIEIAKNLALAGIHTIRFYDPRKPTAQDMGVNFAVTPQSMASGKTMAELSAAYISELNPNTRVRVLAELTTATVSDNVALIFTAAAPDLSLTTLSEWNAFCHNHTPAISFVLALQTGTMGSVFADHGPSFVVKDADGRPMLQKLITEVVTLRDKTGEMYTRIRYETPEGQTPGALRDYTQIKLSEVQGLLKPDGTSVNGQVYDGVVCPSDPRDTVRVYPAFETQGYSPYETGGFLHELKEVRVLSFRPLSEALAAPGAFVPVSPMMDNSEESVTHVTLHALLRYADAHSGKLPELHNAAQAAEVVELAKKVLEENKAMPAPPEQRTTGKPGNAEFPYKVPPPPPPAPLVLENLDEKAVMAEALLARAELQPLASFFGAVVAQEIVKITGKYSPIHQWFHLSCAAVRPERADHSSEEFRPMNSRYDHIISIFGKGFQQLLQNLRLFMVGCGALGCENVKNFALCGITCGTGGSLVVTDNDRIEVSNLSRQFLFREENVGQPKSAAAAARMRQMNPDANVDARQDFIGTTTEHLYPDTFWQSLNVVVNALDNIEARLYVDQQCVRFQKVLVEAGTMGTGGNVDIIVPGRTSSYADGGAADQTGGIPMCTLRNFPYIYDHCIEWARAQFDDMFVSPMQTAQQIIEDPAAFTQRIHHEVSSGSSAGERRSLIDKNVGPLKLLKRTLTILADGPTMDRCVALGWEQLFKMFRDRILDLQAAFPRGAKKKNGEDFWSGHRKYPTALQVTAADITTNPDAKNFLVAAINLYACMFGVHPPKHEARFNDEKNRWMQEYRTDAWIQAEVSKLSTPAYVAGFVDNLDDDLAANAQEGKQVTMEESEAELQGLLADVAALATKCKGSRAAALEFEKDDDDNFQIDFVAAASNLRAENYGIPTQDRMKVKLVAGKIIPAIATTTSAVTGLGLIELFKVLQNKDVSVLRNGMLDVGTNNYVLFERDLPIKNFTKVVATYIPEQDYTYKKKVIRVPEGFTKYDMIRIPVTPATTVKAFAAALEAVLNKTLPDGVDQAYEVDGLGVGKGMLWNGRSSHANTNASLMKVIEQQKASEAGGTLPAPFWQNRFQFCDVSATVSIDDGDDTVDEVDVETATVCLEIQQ
Briefly: Leishmania donovani Ubiquitin Activating Enzyme (LdE1). Particulars: 30 µM. In kind it is functional. On the set-up: scale not given: direction of the effect not stated beside the values.
In the case of `CNC(=O)C1CCN(C(=O)c2ccn(-c3ccc(F)cc3)n2)CC1`, the Percent Effect worked out at 16.2%.

Turning to `COc1cccc([C@@H]2CN(C(=O)c3ccc(C)cc3O)C[C@H]2C(=O)O)c1`, the Percent Effect worked out at 21.6%.

In the case of `O=C(Cc1cccc(F)c1)NCCNCc1ccco1`, the Percent Effect came out at 2.6%.

Turning to `Cc1ncsc1C(=O)NC1CCN(CC(=O)NCc2ccccc2)CC1`, the Percent Effect came to 13.2%.

`CCN1CC(C(=O)N(C)Cc2ccon2)CC1=O` (stereo not drawn): the Percent Effect came out at 0%.

As to `COCc1c(C(=O)O)nnn1Cc1cccc(C(F)(F)F)c1`, the Percent Effect is 9.33%.

Consider `O=C(NCC(O)c1cccc(F)c1)c1cccnc1O` (stereo not drawn), for which the Percent Effect turned out to be 16.4%.

For the compound `Cc1nc(CN2CCOC(Cn3cncn3)C2)nc2ccccc12` (stereo not drawn), the Percent Effect was -2.6%.

Consider `CCc1nnc2n1CCN(C(=O)CN(C)Cc1ccccc1)C2`, for which the Percent Effect came to 7.89%.

Regarding `CCn1nc(C)c(CNC(=O)c2cn(CCC3CCCCN3)nn2)c1C` (stereo not drawn), the Percent Effect came out at 2.67%.

For the compound `CCS(=O)(=O)Nc1ccc(C(=O)NCCCN2CCCC2)cc1`, the Percent Effect came out at 13.2%.

As for `COc1cccc(CN(C)C(=O)CSc2ccc3c(c2)OCCO3)c1`, the Percent Effect was -10.5%.

For the compound `CC(C)c1cnc(CNc2c(F)cccc2-n2cccn2)o1`, the Percent Effect was -1.39%.

Turning to `O=S(=O)(Cc1ccccc1F)NCCCN1CCCCC1`, the Percent Effect turned out to be 2.67%.

Regarding `CN(C)S(=O)(=O)N1CC[C@@H]2CN(Cc3cnn(C)c3)C[C@@H]2C1`, the Percent Effect is -2.6%.

Regarding `CN(C(=O)Cc1ccc2c(c1)OCCO2)C1CCCC1`, the Percent Effect is 10.5%.

Take `C1CC(NCc2nc(C3CC3)no2)CN(Cc2noc(C3CC3)n2)C1` (stereo not drawn): the Percent Effect worked out at 24.3%.

Take `COCCN1C[C@@H]2CCCO[C@@H]2[C@H](NC(=O)c2cnccn2)C1`: the Percent Effect is 8%.

Take `Cc1nc2cc(C(=O)N3CCCC(n4cncn4)C3)ccc2n1C` (stereo not drawn): the Percent Effect was 5.41%.

Regarding `Cc1ccc(CN2CC(C(=O)N3CCCC3)C3(CCOCC3)C2)s1` (stereo not drawn), the Percent Effect turned out to be 0%.

Consider `Cc1cc(C2CCCN(C(=O)c3cnn(C)c3)C2)ccn1` (stereo not drawn), for which the Percent Effect was found to be 9.46%.

As for `COC(=O)N1CCCN(C(=O)NCc2ccc(Cl)s2)CC1`, the Percent Effect came out at 16.5%.

Turning to `NC(=O)CN1CCCN(C(=O)c2ccn(-c3ccccc3)n2)CC1`, the Percent Effect amounted to 9.72%.

On to `CCc1nnc(CN2CCN(C(=O)c3cc4ccccc4[nH]3)CC2)o1`, for which the Percent Effect was -2.6%.

`Cn1ncc2c(=O)[nH]c(CN3CCC(Cc4ccccc4)CC3)nc21`: the Percent Effect amounted to 10.5%.

Turning to `COCCN1C(=O)CO[C@H]2CN(Cc3c[nH]nc3-c3ccccc3)C[C@@H]21`, the Percent Effect was determined as 12.2%.

`CC(C(N)=O)S(=O)(=O)Cc1cc(Cl)c2c(c1)OCO2` (stereo not drawn): the Percent Effect was 15.8%.

For the compound `COc1ccc2cc(C(=O)N3CCCCC3CC(N)=O)[nH]c2c1` (stereo not drawn), the Percent Effect worked out at 15.6%.

Regarding `CC(C)c1nccn1C1CCCN(C(=O)c2cnc[nH]2)C1` (stereo not drawn), the Percent Effect is 10.5%.

Consider `COc1ccc(C(=O)N2CCC(Nc3ccc(C)nn3)CC2)c(F)c1`, for which the Percent Effect turned out to be 1.27%.

Regarding `O=C(c1cnco1)N1C[C@@H]2CC[C@H](Oc3ccccc3F)[C@@H]2C1`, the Percent Effect is -6.76%.

`CN(C)C(=O)Cc1nc(CN2CCOC(Cn3cccn3)C2)cs1` (stereo not drawn): the Percent Effect was 0%.

On to `Cc1ccoc1-c1nnc(CNCCn2cccn2)o1`, for which the Percent Effect worked out at 22.8%.

For `O=C(NCc1cnc2n1CCN(Cc1ccsc1)CC2)C1CCC1`, the Percent Effect was 8.11%.

`Cc1ccc(C2CCCCCN2Cc2cn(C)nc2C)s1` (stereo not drawn): the Percent Effect came to 18.2%.

Turning to `Cc1cccc(COC[C@H]2CC[C@H]3[C@H](CCN3C(=O)CC3CC3)O2)n1`, the Percent Effect was found to be 10.7%.

For `CC(Cn1cccn1)NC(=O)N(C)Cc1ccc(Cl)s1` (stereo not drawn), the Percent Effect was 2.53%.

`Fc1ccc(-c2nnc(CN3CCOC(Cn4cncn4)C3)o2)cc1` (stereo not drawn): the Percent Effect is 0%.

Take `CCc1noc(C2CCCCN2C(=O)c2nnc3ccccc3n2)n1` (stereo not drawn): the Percent Effect amounted to 9.33%.
